High-throughput results deposited in PubChem BioAssay by National Center for Advancing Translational Sciences (NCATS).
A selection: hits, their analogues and other compounds. The true share with any hit is near 8.7%.
Pf growth 96h = Primary qHTS for delayed death inhibitors of the malarial parasite plastid, 96 hour incubation | 320,000 tested, 6.9% active | P. falciparum luciferase reporter growth, 96 h | Potency, µM (highest dose often 28.7 µM), for the others: at the highest dose activity change, negative = inhibition, actives largely listed as inhibitors | AID 504834, 2011
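Delayed-death screen, second-generation endpoint: infected erythrocytes, 2% hematocrit, 0.05% parasitemia final; 96 hours at 37 C, 5% CO2; luciferase detection reagent; luminescence decrease equals reduced growth.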
AMA1 RON2 block = qHTS for Inhibitors of AMA1-RON; Towards Development of Antimalarial Drug Lead: Primary Screen. AlphaScreen AMA1-biotinylated RON2 peptide binding. Potency, µM (highest dose often 58.2 µM), inactives show at the top dose activity change, negative = inhibition, most hits filed as inhibitors. 360,000 tested, 0.2% active;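 also: 0% = vehicle wells and -100% = peptide control; nearly all actives have a fitted effect of over 45% in size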
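AMA1 (3D7) with his tag at 25 nM final met compounds first, then biotinylated RON2 peptide at 25 nM; detection used donor plus acceptor beads, 10 µg/mL apiece, read by AlphaScreen after 30 min at room temperature.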
VACV mCherry inh = qHTS for Stage-Specific Inhibitors of Vaccinia Orthopoxvirus: mCherry Reporter Primary qHTS; 310,000 tested, 0.63% active; Potency, µM (top dose mostly 36.5 µM), for inactives: top-dose activity change, negative = inhibition, actives largely listed as inhibitors; Vaccinia virus mCherry reporter infection, fluorescence; calls by dose curve; tested in A549 cells; also: nearly all actives have a fitted effect of over 35% in size
Pf growth 48h = Primary qHTS for delayed death inhibitors of the malarial parasite plastid, 48 hour incubation; P. falciparum luciferase growth in erythrocytes, 48 h; Potency, µM (doses to about 28.7 µM), inactives show at the top dose activity change, negative = inhibition, usual class: inhibitors; 310,000 tested, 5.9% active; AID 504832, 2011
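In quantitative HTS format, infected erythrocytes bearing luciferase-reporter parasites were treated for a single generation at 37 C. Luminescence after adding detection reagent served as the growth measure.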
VACV Venus inh = qHTS for Stage-Specific Inhibitors of Vaccinia Orthopoxvirus: Venus Reporter Primary qHTS; Vaccinia virus Venus reporter expression, fluorescence; 330,000 tested, 0.46% active; Potency, µM (titrated, usually from 36.5 µM), inactives show top-dose activity change, negative = inhibition, most hits filed as inhibitors; AID 720580, 2013; calls by dose curve; tested in A549 cells; also: nearly all actives have a fitted effect of over 30% in size
* marks the source's active call; other numbers are inactive results; i = inactive; ? = inconclusive; . = no result shown; [ ] = another dose, or the depositor's remark. Unless noted, calls follow the shape of the dose curve; as a rule, active = well fitted curve in the direction sought with a large enough effect; inconclusive = small, poorly fitted or top-dose-only effect, or another doubt; inactive = no such curve, though single readings can be large; an effect the other way counts as inactive or inconclusive. Unless noted, % is scaled to controls: 0 for no effect and ±100 for the full control effect; potency is read from the fitted curve at half-maximal effect.

SMILES	Pf growth 96h	AMA1 RON2 block	VACV mCherry inh	Pf growth 48h	VACV Venus inh
CC(=O)N(C)C(c1ccc(N(C)C)cc1)c1nnnn1-c1c(C)cccc1C (configuration not stated)	5.22µM*	?	i	5.22µM*	-15.8%
CC1N=C2c3ccccc3N=C(SCC(=O)NCCc3ccc(Cl)cc3)N2C1=O (configuration not stated)	.	.	-9.2%	.	-8.0%
COc1ccc(-c2cn3nc(N4CCC(C(=O)Nc5ccc(C)cc5)CC4)sc3n2)cc1	.	.	-21.6%	.	-16.4%
O=c1[nH]c(C(Cl)Cl)nc2sc3c(c12)CCN(Cc1ccccc1)C3	?	15.7%	-12.2%	-29.1%	3.2%
CN(C)c1ccc(Cc2ccc(N(C)C)cc2)cc1	.	14.1µM*	.	.	.
Cn1c(=O)oc2cc(S(=O)(=O)Nc3cccc(F)c3)ccc21	24.6%	0.1%	-5.8%	6.3%	-3.8%
Cc1ccc2c(c1)c1c(c(=O)n(-c3ccccc3)c(=O)n1CC(=O)NCCC1=CCCCC1)n2C	.	.	-3.9%	.	-2.0%
Cc1cccc(C)c1NC(=O)CSc1nnc(-c2ccncc2)n1Cc1ccco1	12.8%	2.5%	-15.6%	.	-12.7%
CCCSc1nc2sc3c(c2c(=O)[nH]1)CCN(Cc1ccccc1)C3	4.15µM*	-4.4%	i	?	-6.9%
CCOc1ccc(-n2c(-c3cccs3)nc3ccccc3c2=O)cc1	9.28µM*	-5.3%	i	0.6%	-9.2%
CN(C)CCCn1c2c3ccccc3ccc2c2oc(=O)c3ccccc3c21	.	-10.1%	22.4µM*	.	?
Cc1ccc(CN(C(=O)COc2c(C)cccc2C)C2CCS(=O)(=O)C2)o1 (configuration not stated)	.	.	-20.1%	.	-9.6%
N/C(Cc1ccc([N+](=O)[O-])cc1)=N\OC(=O)CC1CCCCC1	?	-6.4%	-16.4%	13.1µM*	-5.6%
COCC(C)n1c(C)cc(C(=O)COc2ccc(N(C)S(=O)(=O)c3ccc(NC(C)=O)cc3)cc2)c1C (configuration not stated)	1.31µM*	-0.2%	-28.8%	4.65µM*	-28.0%
COc1ccc(CC(=O)Nc2cc(-c3cn4cccnc4n3)ccc2OC)cc1	.	.	-7.5%	.	-3.0%
COc1ccc(NC(=O)C#Cc2ccccc2)cc1OC	7.9%	8.0%	?	?	?
NCCc1ccc(O)c(O)c1	?	?	-7.4%	?	-14.4%
CCn1c(SC)nnc1C1CCN(S(=O)(=O)c2ccc(OC)cc2)CC1	-26.1%	-14.0%	.	3.8%	.
O=C(NCc1ccccn1)C1CCN(S(=O)(=O)c2ccccc2)CC1	11.9%	8.7%	-14.4%	10.9%	-8.2%
C[C@@H]1O[C@@H](Oc2c(-c3ccc(O)c(O)c3)oc3cc(O)cc(O)c3c2=O)[C@H](O)[C@H](O)[C@H]1O	.	18.0%	i	.	-4.0%
O=C(Cn1cc(SCc2c(F)cccc2Cl)c2ccccc21)N1CCCC1	.	.	-17.0%	.	-21.2%
OC(c1ccc(F)cc1)C(CN1CCOCC1)c1ccccc1 (configuration not stated)	10.4µM*	0.1%	-1.8%	11.7µM*	-15.4%
CCCCCCC(=O)O[C@H]1CC[C@H]2[C@@H]3CCC4CC(=O)C=C(C)[C@]4(C)[C@H]3CC[C@]12C (some centres not stated)	6.75µM*	.	.	4.78µM*	.
COc1ccc(CN2CCN(Cc3c[nH]c4ccccc34)CC2CCO)cc1C (configuration not stated)	?	6.5%	.	?	.
CCOc1ccccc1NC(=O)CN(c1ccc(OC)cc1)S(=O)(=O)c1c(C)noc1C	?	-13.7%	.	9.28µM*	.
SMILES	Pf growth 96h	AMA1 RON2 block	VACV mCherry inh	Pf growth 48h	VACV Venus inh
CCCS(=O)(=O)c1nc(S(=O)(=O)c2ccc(C)cc2)c(N2CCCC2)s1	.	-4.0%	.	11.7µM*	-19.6%
O=C(C1=C[C@@H](c2ccc(Br)cc2)C[C@@H](OCc2ccc(CO)cc2)O1)N1CCN(Cc2ccccc2)CC1	11.7µM*	-17.1%	?	?	?
COC(=O)c1cn([C@H]2C[C@@H](C(=O)N3CCCCCC3)N(Cc3ccsc3)C2)nn1	.	.	-10.4%	.	-7.0%
Cc1ccc(N(CC(=O)NCc2ccco2)S(=O)(=O)c2ccccc2)cc1	-87.4%	-14.6%	.	13.1µM*	.
Cn1c(=O)c2cc(S(=O)(=O)Nc3cccc(F)c3)ccc2n(C)c1=O	14.7µM*	13.0%	-20.6%	.	-9.2%
O=C(NCc1ccccc1)C1=C[C@@H](c2csc3ccccc23)C[C@@H](OCc2ccc(CO)cc2)O1	?	0.0%	?	?	?
O=C(COc1ccccc1C(=O)Nc1ccccc1)Nc1ccccc1F	.	.	-8.7%	.	-11.9%
Cc1ccc(Cl)cc1NC(=O)COC(=O)C1CCCC1	2.7%	4.2%	.	22.3%	-17.7%
COc1ccc(-c2n(CC(=O)OC3CC(C)CCC3C(C)C)c3ccccc3[n+]2C)cc1 (configuration not stated)	29.8%	-0.2%	?	19.4%	?
O=C(NCc1ccc[n+](CCCCS(=O)(=O)[O-])c1)c1ccc(OC(F)F)cc1	26.2%	.	.	-2.2%	.
CC(=O)Nc1ccc(S(=O)(=O)N2CCC(c3nc4ccccc4[nH]3)CC2)cc1	.	-10.9%	.	8.28µM*	.
Cc1cccc(N(CC(=O)O)CC(=O)O)c1	13.1µM*	?	i	-13.2%	-1.2%
C=CCN(CC=C)c1ccc(/C=C/c2ccnc3ccccc23)cc1	.	.	-14.9%	.	14.5%
CNc1c(Br)cc(C=O)cc1Br	.	.	-14.5%	.	-9.0%
CCOC(=O)COc1ccc(C)cc1C(=O)c1ccn2nc(-c3ccc(C)cc3)cc2n1	.	.	-10.5%	.	-11.0%
Cc1nc2sc(C(c3cccs3)N3CC(C)CC(C)C3)c(O)n2n1 (configuration not stated)	?	23.3%	-6.8%	6.57µM*	-17.6%
O=S(=O)(c1ccc(F)cc1)N(CCO)CC(O)Cn1c2ccccc2c2ccccc21 (configuration not stated)	?	-7.7%	-11.1%	14.7µM*	-25.5%
COCCCNC(=O)C1CCN(c2cc(C)nc3c(-c4ccc(Cl)cc4)c(C)nn23)CC1	.	.	3.1%	.	6.3%
CCCCCOc1ccc(C(O)C(CN2CCOCC2)c2ccccc2)cc1 (configuration not stated)	-3.8%	-5.4%	-2.2%	2.62µM*	?
CCCOc1ccccc1C1NC(=O)NC(C)=C1C(=O)OCc1ccccc1 (configuration not stated)	-4.3%	-13.9%	-28.8%	13.1µM*	-17.7%
CSc1nn(Cc2ccc(F)cc2)c(N(C(C)=O)C(C)=O)c1S(=O)(=O)c1ccccc1	.	.	-34.8%	.	-23.8%
Cc1cc(C)cc(NC(=O)Cn2c(=O)oc3cc(S(=O)(=O)N4CCC(C)CC4)ccc32)c1	11.7µM*	13.5%	?	.	?
CCS(=O)(=O)c1nc(S(=O)(=O)c2ccc(C)cc2)c(N2CCN(C)CC2)s1	?	-5.2%	.	-9.4%	.
OCCN1CCN(Cc2ccc3c(c2)CN(Cc2cccn2-c2ccccn2)CCO3)CC1	.	.	-10.4%	.	-13.4%
CN(C(=O)CSc1nc2ccc(NC(=O)c3ccco3)cc2s1)c1ccccc1	.	.	?	.	-24.0%
C(=C\c1ccnc2ccccc12)/c1ccc(N2CCOCC2)cc1	.	.	163.2%	.	178.5%
